# Activity calls are given as the source filed them. The calls were made as follows: active = hit-call score of the fitted dose curve at least 0.9, where 1 is the maximum; inactive = score below 0.9.
# What was measured:
# Settings in all cases: mRNA level, 48 h; actives raise or lower the signal
# [1] = read-out: Intercellular Adhesion Molecule 1 (ICAM1), ICAM1 (gene 3383); assay: LTEA_HepaRG_ICAM1: Life Technologies and Expression Analysis (LTEA) Assay for Intercellular Adhesion Molecule 1 (ICAM1) using HepaRG (AID 2283507)
# Summary of the method: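 ICAM1 transcript levels measured by qRT-PCR, normalized to three housekeeping genes (ACTB, GAPDH, POLR2A), after 48 h chemical exposure of HepaRG cells. Duplicate eight-point half-log series from 100 uM in 0.5% DMSO; gain or loss fitted against vehicle.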
# [2] = read-out: Insulin-like growth factor-binding protein 1 (IGFBP1), IGFBP1 (gene 3484); assay: LTEA_HepaRG_IGFBP1: Life Technologies and Expression Analysis (LTEA) Assay for Insulin-like growth factor-binding protein 1 (IGFBP1) using HepaRG (AID 2283508)
# Summary of the method: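 Read-out is qRT-PCR transcript level normalized to three housekeeping genes, fitted in both directions against 0.5% DMSO. Differentiated HepaRG cells received eight half-log concentrations (top 100 uM) in duplicate for 48 h in serum-free induction medium.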
# [3] = read-out: Interleukin 6 (IL6), IL6 (gene 3569); assay: LTEA_HepaRG_IL6: Life Technologies and Expression Analysis (LTEA) Assay for Interleukin 6 (IL6) using HepaRG (AID 2283509)
# Summary of the method: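 qRT-PCR read-out of IL6 transcript, normalized to three housekeeping genes, after 48 h chemical exposure of HepaRG cells; 8-point half-log series, top 100 uM, 0.5% DMSO vehicle. Bidirectional curve fitting against DMSO baseline.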
# [4] = read-out: Interleukin 6 Receptor (IL6R), IL6R (gene 3570); assay: LTEA_HepaRG_IL6R: Life Technologies and Expression Analysis (LTEA) Assay for Interleukin 6 Receptor (IL6R) using HepaRG (AID 2283510)
# Summary of the method: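 HepaRG, 48 h exposure, 8-pt half-log series, top 100 uM, 0.5% DMSO vehicle, duplicates. Read-out: TaqMan qRT-PCR of IL6R transcript, housekeeping-gene normalized. Gain or loss fitted relative to DMSO baseline.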
# [5] = read-out: Potassium channel subfamily K member 1 (KCNK1), KCNK1 (gene 3775); assay: LTEA_HepaRG_KCNK1: Life Technologies and Expression Analysis (LTEA) Assay for Potassium channel subfamily K member 1 (KCNK1) using HepaRG (AID 2283511)
# Summary of the method: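 HepaRG, 48 h exposure, 8-pt half-log series top 100 uM, 0.5% DMSO vehicle, duplicates. Readout: KCNK1 transcript by qRT-PCR (Fluidigm array), housekeeping-normalized; bidirectional curve fit relative to DMSO baseline.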
# [6] = read-out: Keratin 19 (KRT19), KRT19 (gene 3880); assay: LTEA_HepaRG_KRT19: Life Technologies and Expression Analysis (LTEA) Assay for Keratin 19 (KRT19) using HepaRG (AID 2283512)
# Summary of the method: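 KRT19 transcript measured by TaqMan qRT-PCR, referenced to three housekeeping genes, after HepaRG cells received test chemicals for 48 h. Eight half-log concentrations, top 100 uM, 0.5% DMSO vehicle; increases and decreases both fitted.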
# [7] = read-out: Lipase C (LIPC), LIPC (gene 3990); assay: LTEA_HepaRG_LIPC: Life Technologies and Expression Analysis (LTEA) Assay for Lipase C (LIPC) using HepaRG (AID 2283514)
# Summary of the method: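 HepaRG, 48 h exposure, 8-pt half-log series from 100 uM in 0.5% DMSO, duplicates. Readout: LIPC mRNA by Fluidigm qRT-PCR, housekeeping-normalized (ACTB/GAPDH/POLR2A). Gain or loss fitted bidirectionally against DMSO baseline.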
# [8] = read-out: Lipoprotein lipase (LPL), LPL (gene 4023); assay: LTEA_HepaRG_LPL: Life Technologies and Expression Analysis (LTEA) Assay for Lipoprotein lipase (LPL) using HepaRG (AID 2283515)
# Summary of the method: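 HepaRG, 48 h exposure, 8-pt half-log dilutions from 100 uM, 0.5% DMSO vehicle, duplicates; qRT-PCR (Fluidigm array) of LPL mRNA vs housekeeping genes; bidirectional curve fit relative to DMSO baseline.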
# [9] = read-out: MicroRNA 122 (MIR122), gene 406906; assay: LTEA_HepaRG_MIR122: Life Technologies and Expression Analysis (LTEA) Assay for MicroRNA 122 (MIR122) using HepaRG (AID 2283516); also: the transcript read is the microRNA miR-122
# Summary of the method: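 qRT-PCR read-out (TaqMan, Fluidigm array), normalized to three housekeeping genes; HepaRG cells dosed 48 h at 8 concentrations up to 100 uM in 0.5% DMSO, duplicate; gain or loss fitted against DMSO baseline.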
# [10] = read-out: matrix metalloproteinase-10 (MMP10), MMP10 (gene 4319); assay: LTEA_HepaRG_MMP10: Life Technologies and Expression Analysis (LTEA) Assay for matrix metalloproteinase-10 (MMP10) using HepaRG (AID 2283517)
# Summary of the method: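 Transcript levels come from Fluidigm qRT-PCR normalized to three housekeeping genes, with curves fitted bidirectionally against 0.5% DMSO. Human HepaRG cells were dosed for 48 hours at concentrations up to 100 uM.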
# [11] = read-out: matrix metalloproteinase-3 (MMP3), MMP3 (gene 4314); assay: LTEA_HepaRG_MMP3: Life Technologies and Expression Analysis (LTEA) Assay for matrix metalloproteinase-3 (MMP3) using HepaRG (AID 2283519)
# Summary of the method: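 qRT-PCR read-out of MMP3 mRNA (normalised to three housekeeping genes) in HepaRG liver cells after 48 h chemical exposure; 8-point half-log series, top 100 uM, 0.5% DMSO vehicle. Bidirectional curve fitting against DMSO baseline.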
# [12] = read-out: Nuclear factor NF-kappa-B p105 subunit (Homo sapiens) (UniProt P19838); assay: LTEA_HepaRG_NFKB1: Life Technologies and Expression Analysis (LTEA) Assay for Nuclear Factor Kappa B Subunit 1 (NFKB1) using HepaRG (AID 2283521)
# Summary of the method: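 Differentiated human HepaRG cells were exposed for 48 h in serum-free induction medium to eight concentrations (top 100 uM, half-log steps, 0.5% DMSO), in duplicate. NFKB1 mRNA was measured by TaqMan qRT-PCR, normalized to ACTB/GAPDH/POLR2A, and fitted bidirectionally against DMSO.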
# [13] = read-out: Protein phosphatase 2A (PPP2R4), PTPA (gene 5524); assay: LTEA_HepaRG_PPP2R4: Life Technologies and Expression Analysis (LTEA) Assay for Protein phosphatase 2A (PPP2R4) using HepaRG (AID 2283522)
# Summary of the method: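 HepaRG, 48 h exposure, 8-pt half-log series from 100 uM, 0.5% DMSO vehicle, duplicates. Readout: PPP2R4 mRNA, Fluidigm qRT-PCR, housekeeping-normalized. Bidirectional curve fit vs DMSO baseline.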
# [14] = read-out: Phosphatase and tensin (PTEN), PTEN (gene 5728); assay: LTEA_HepaRG_PTEN: Life Technologies and Expression Analysis (LTEA) Assay for Phosphatase and tensin (PTEN) using HepaRG (AID 2283523)
# Summary of the method: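 HepaRG, 48 h exposure, 8-pt half-log series from 100 uM top, 0.5% DMSO vehicle, duplicates. Readout: Fluidigm qRT-PCR of PTEN transcript; housekeeping normalization (ACTB, GAPDH, POLR2A). Gain or loss fitted relative to DMSO baseline.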
# [15] = read-out: solute carrier (SLC22A1), SLC22A1 (gene 6580); assay: LTEA_HepaRG_SLC22A1: Life Technologies and Expression Analysis (LTEA) Assay for solute carrier (SLC22A1) using HepaRG (AID 2283524)
# Summary of the method: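 qRT-PCR readout (TaqMan, Fluidigm arrays) of SLC22A1 transcript, normalized to three housekeeping genes; bidirectional curve fit relative to 0.5% DMSO vehicle. Differentiated human HepaRG cells, 48 h chemical exposure, top concentration 100 uM, half-log steps, eight points.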
# [16] = read-out: Pyruvate Dehydrogenase Kinase 4 (PDK4), PDK4 (gene 5166); assay: LTEA_HepaRG_PDK4: Life Technologies and Expression Analysis (LTEA) Assay for Pyruvate Dehydrogenase Kinase 4 (PDK4) using HepaRG (AID 2283525)
# Summary of the method: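 HepaRG (human liver line), 48 h chemical exposure, 8-pt half-log CRC top 100 uM, 0.5% DMSO vehicle, duplicates. Readout: TaqMan qRT-PCR of PDK4 mRNA, housekeeping-normalized; gain/loss fit relative to DMSO baseline.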
# [17] = read-out: NAD(P)H dehydrogenase [quinone] 1 (NQO1), NQO1 (gene 1728); assay: LTEA_HepaRG_NQO1: Life Technologies and Expression Analysis (LTEA) Assay for NAD(P)H dehydrogenase [quinone] 1 (NQO1) using HepaRG (AID 2283526)
# Summary of the method: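 qRT-PCR read-out (Fluidigm TaqMan), normalized to three housekeeping genes, after 48 h chemical exposure of HepaRG cells. Concentrations: eight points, top 100 uM, half-log steps, 0.5% DMSO vehicle. Gain or loss of signal fitted relative to DMSO.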
# [18] = read-out: JUN Transcription Factor, JUN (gene 3725); assay: LTEA_HepaRG_JUN: Life Technologies and Expression Analysis (LTEA) Assay for JUN Transcription Factor using HepaRG (AID 2283513)
# Summary of the method: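 HepaRG, 48 h exposure, 8-pt half-log series top 100 uM, 0.5% DMSO, duplicate. JUN mRNA by qRT-PCR (Fluidigm), housekeeping-normalized (ACTB/GAPDH/POLR2A); bidirectional curve fit vs DMSO baseline.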
# MYC, MYC (gene 4609) = assay: LTEA_HepaRG_MYC: Life Technologies and Expression Analysis (LTEA) Assay for MYC using HepaRG (AID 2283518)
# Summary of the method: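 MYC transcript changes, up or down relative to 0.5% DMSO, from TaqMan qRT-PCR normalized to three housekeeping genes. Human HepaRG cultures received chemicals for 48 h at eight half-log concentrations up to 100 uM, in duplicate.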
# Chain of Nuclear factor NF-kappa-B p105 subunit (Homo sapiens) (P19838 whole entry, looked up): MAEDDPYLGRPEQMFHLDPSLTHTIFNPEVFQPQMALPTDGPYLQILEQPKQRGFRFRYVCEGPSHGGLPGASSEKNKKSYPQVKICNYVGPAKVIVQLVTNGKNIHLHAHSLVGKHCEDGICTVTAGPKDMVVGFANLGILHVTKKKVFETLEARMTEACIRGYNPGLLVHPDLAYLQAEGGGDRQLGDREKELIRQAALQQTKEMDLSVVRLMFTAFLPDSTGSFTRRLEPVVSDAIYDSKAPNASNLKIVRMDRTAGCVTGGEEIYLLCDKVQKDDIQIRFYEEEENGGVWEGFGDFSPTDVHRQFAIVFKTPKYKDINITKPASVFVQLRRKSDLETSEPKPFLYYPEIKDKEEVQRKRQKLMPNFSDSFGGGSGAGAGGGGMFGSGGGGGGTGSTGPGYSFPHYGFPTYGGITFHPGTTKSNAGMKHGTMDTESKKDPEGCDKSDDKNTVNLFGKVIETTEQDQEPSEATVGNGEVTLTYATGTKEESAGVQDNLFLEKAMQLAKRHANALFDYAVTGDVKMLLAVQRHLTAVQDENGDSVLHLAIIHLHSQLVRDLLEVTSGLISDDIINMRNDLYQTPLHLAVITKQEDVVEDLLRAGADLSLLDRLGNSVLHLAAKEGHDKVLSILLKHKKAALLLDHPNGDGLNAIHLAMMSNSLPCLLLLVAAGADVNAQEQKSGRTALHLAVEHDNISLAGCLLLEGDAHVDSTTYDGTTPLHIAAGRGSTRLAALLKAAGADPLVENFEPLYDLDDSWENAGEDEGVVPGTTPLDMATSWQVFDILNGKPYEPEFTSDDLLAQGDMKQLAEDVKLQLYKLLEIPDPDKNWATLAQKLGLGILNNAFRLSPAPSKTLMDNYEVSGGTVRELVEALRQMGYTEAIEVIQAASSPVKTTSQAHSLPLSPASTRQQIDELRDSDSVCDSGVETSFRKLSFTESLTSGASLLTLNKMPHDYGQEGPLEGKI
smiles,measurement,setting,value
CC(=O)NC1(c2cccc(F)c2)CCN(CC[C@@]2(c3ccc(Cl)c(Cl)c3)CN(c3ccccc3)C(=O)CO2)CC1,AC50,[1],49 µM (active)
same,AC50,[2],41.5 µM (active)
same,AC50,[3],76.2 µM (active)
same,AC50,[4],77.5 µM (active)
same,outcome,[5],inactive
same,outcome,[6],inactive
same,outcome,[7],inactive
same,AC50,[8],23.1 µM (active)
same,outcome,[9],inactive
same,AC50,[10],71 µM (active)
same,outcome,[11],inactive
same,AC50,[12],61.6 µM (active)
same,outcome,[13],inactive
same,AC50,[14],65.3 µM (active)
same,AC50,[15],77.2 µM (active)
same,outcome,[16],inactive
same,outcome,[17],inactive
CN(C)C=O,outcome,[1],inactive
same,outcome,[2],inactive
same,outcome,[3],inactive
same,outcome,[5],inactive
same,outcome,[6],inactive
same,outcome,[18],inactive
same,outcome,[7],inactive
same,outcome,[8],inactive
same,outcome,[9],inactive
same,outcome,[10],inactive
same,outcome,"MYC, MYC (gene 4609)",inactive
same,outcome,[11],inactive
same,outcome,[12],inactive
same,outcome,[13],inactive
same,outcome,[14],inactive
same,outcome,[15],inactive
same,outcome,[16],inactive
same,outcome,[17],inactive
N#C[C@@H]1CC(F)(F)CN1C(=O)CNC1CC2CCC(C1)N2c1ncccn1 (some centres not stated),outcome,[1],inactive
same,outcome,[2],inactive
same,outcome,[3],inactive
same,outcome,[4],inactive
same,outcome,[5],inactive
same,outcome,[6],inactive
same,outcome,[7],inactive
same,outcome,[8],inactive
same,outcome,[9],inactive
same,outcome,[10],inactive
same,outcome,[11],inactive
same,AC50,[12],1.8 µM (active)
same,outcome,[13],inactive
same,outcome,[14],inactive
same,outcome,[15],inactive
same,outcome,[16],inactive
same,outcome,[17],inactive
O=[N+]([O-])c1ccc(O)cc1,outcome,[1],inactive
same,outcome,[2],inactive
same,outcome,[3],inactive
same,outcome,[4],inactive
same,outcome,[5],inactive
same,outcome,[6],inactive
same,outcome,[18],inactive
same,outcome,[7],inactive
same,outcome,[9],inactive
same,outcome,[10],inactive
same,outcome,[11],inactive
same,outcome,[12],inactive
same,outcome,[13],inactive
same,outcome,[14],inactive
same,outcome,[15],inactive
same,outcome,[16],inactive
same,outcome,[17],inactive
CC[C@H](C)[C@@H](C(=O)O)n1sc2ccccc2c1=O,outcome,[1],inactive
same,outcome,[2],inactive
same,outcome,[3],inactive
same,outcome,[5],inactive
same,outcome,[6],inactive
same,outcome,[18],inactive
same,outcome,[7],inactive
same,outcome,[9],inactive
same,outcome,[10],inactive
same,outcome,"MYC, MYC (gene 4609)",inactive
same,outcome,[11],inactive
same,outcome,[13],inactive
same,outcome,[14],inactive
same,outcome,[15],inactive
same,outcome,[16],inactive
same,outcome,[17],inactive
CCCCCCCC(=O)O,AC50,[1],0.405 µM (active)
same,outcome,[2],inactive
same,outcome,[3],inactive
same,outcome,[5],inactive
same,outcome,[6],inactive
same,outcome,[18],inactive
same,outcome,[7],inactive
same,outcome,[9],inactive
same,outcome,[10],inactive
same,outcome,"MYC, MYC (gene 4609)",inactive
same,outcome,[11],inactive
same,outcome,[13],inactive
same,outcome,[14],inactive
same,outcome,[15],inactive
same,outcome,[16],inactive
same,outcome,[17],inactive
COC(=O)CCCCC(=O)OC,outcome,[1],inactive
same,outcome,[2],inactive
same,outcome,[3],inactive
same,outcome,[4],inactive
same,outcome,[5],inactive
same,outcome,[6],inactive
same,outcome,[7],inactive
same,outcome,[9],inactive
same,outcome,[10],inactive
same,outcome,"MYC, MYC (gene 4609)",inactive
same,outcome,[11],inactive
same,outcome,[13],inactive
same,outcome,[14],inactive
same,outcome,[15],inactive
same,outcome,[16],inactive
same,outcome,[17],inactive
